We go through 40 compounds from ChEMBL document CHEMBL3433997, “St. Jude Leishmania screening dataset” (2016).

The experiment addresses Glucose transporter (Leishmania mexicana) (UniProt O61059). The experiment in a line: ST_JUDE_LEISH: Cytotoxicity at 2uM final concentration against transgenic Leishmania Mexicana promastigotes LmGT2 that are glucose transport deficient and complemented with the L. Mexicana glucose transporter 2. Activity is measured by DNA content using SYBR green in vitro. In kind it is functional.
On to `FC(F)(F)c1ccc(N2CCCN(Cc3cccc(-c4ccccc4CNCc4ccc5c(c4)OCO5)c3)CC2)nc1`, for which the inhibition is -0.04%.
For the compound `O=C(Nc1ccc(-c2csc3nccn23)cc1)c1ccc(Cl)cc1`, the inhibition is -0.28%.
The result for `CCCCc1ccc(NC(=O)Nc2ccc3c(c2)CCNCC3)cc1` reads 1.65%; that for `COc1ccc2nccc([C@@H](O)CN3CCC(NC(=O)C(c4cccs4)N4CCN(c5ccc(F)cc5)CC4)CC3)c2c1` (stereo not given in full), 4.65%; that for `COc1ccc(Br)cc1/C=C/C(=O)Nc1ccc(C2CCN(C)CC2)cc1`, 4.19%.
Regarding `Cc1cc(C(=O)CN2C(=O)NC3(CCCc4ccccc43)C2=O)c(C)n1Cc1ccc(F)cc1` (stereo not given), the inhibition was determined as 5.14%.
The same measure for `CC(C)C1=NC(=O)c2cc([N+](=O)[O-])ccc2CN1`: 2.11%; for `COc1ccc(Cl)cc1C(=O)Nc1ccc(-c2nc3ccccc3[nH]2)cc1`: 1.35%.
The result for `CN1CCC(N2CCN(Cc3ccc(-c4cccc(-c5nc6cc(F)ccc6[nH]5)c4)cc3)CC2)CC1` reads 2.94%.
As for `Cc1cccc2nc(-c3cccc(-c4ccc(NC(=O)c5ccoc5)cc4)c3)[nH]c12`, the inhibition was -1.09%.
The result for `Nc1nccc(-c2ccc3c(/C=C/c4ccccc4)cnc(N)c3c2)n1` reads 0.5%; that for `CCCCCc1ccc(N2C(N)=NC(N)=NC2(C)C)cc1`, 4.35%.
The same measure for `Fc1ccccc1-c1cc(Nc2ccncc2)nc(-c2cccnc2)n1`: -6.71%; for `NC(=O)c1cccc(C(=O)Nc2cccc(-c3csc(-c4nc5ccccc5[nH]4)c3)c2)c1`: 2.09%; for `COc1ccc(NC(=O)c2ccc(-c3ccc(-c4cccnc4)cc3)c(C)c2)cc1OCCN(C)C`: 0.84%.
The same measure for `c1ccc(CNCc2cccc(-c3csc(-c4nc5ccccc5[nH]4)c3)c2)cc1`: 3.11%; for `CC(O)C1CCCCN1C(=O)c1cccc(-c2ccc(-c3nc4ccccc4[nH]3)s2)c1` (stereo not given): 5.38%; for `O=C(CCC1CCCCC1=O)c1ccccc1` (stereo not given): 1.52%.
With `CC(C)(CNC(=O)[C@@H]1CCCN(CCOc2ccc(F)c(F)c2)C1)c1nc(-c2ccc(Cl)c(O)c2)c(-c2ccncc2)[nH]1`, the inhibition worked out at 1.28%.
Take `COc1ccccc1NC(=O)OC(COc1ccc(N)cc1)CN1CC=C(c2ccccc2)CC1` (stereo not given): the inhibition was determined as 0.98%.
The result for `Oc1ccccc1CNCc1ccc(-c2cnc(N3CCCC(c4ccccc4)C3)nc2)cc1` (stereo not given) reads 9.12%; that for `Cc1nc(N)nc(N)c1OCc1ccc(Cl)c(Cl)c1`, 2.48%.
Regarding `COc1cccc(C=CC(=O)N(CCN)Cc2ccccc2)c1`, the inhibition is 7.33%.
The result for `O=C(NCCCCCN1CCC(c2c[nH]c3ccccc23)CC1)Nc1cccc(Cl)c1` reads 0.16%; that for `CSc1ccc(NC(=O)Nc2cc(C)nc3ccccc23)cc1Br`, 0.36%; that for `COc1ccc(NC(=O)Nc2cccc(-c3cccc(-c4nc5cc(F)ccc5[nH]4)c3)c2)cc1`, 0.62%.
The result for `O=C(Nc1cccc(-c2ccc(-c3nc4cc(C(F)(F)F)ccc4[nH]3)cc2)c1)Nc1ccc(Cl)c(Cl)c1` reads 1.65%; that for `Cc1nc(O)c2c(ccc3ccc(CNc4ccc(C(=O)N[C@@H](CCC(=O)O)C(=O)O)cc4)cc32)n1`, 1.05%.
The result for `CN1CCN(CCCN(Cc2ccc(-c3ccc(CNCCc4ccccc4)cc3)cc2)C(=O)c2cccs2)CC1` reads 3.32%; that for `CC(C)NCc1ccc(-c2cccc(NC(=O)c3ccc(C#N)cc3)c2)cc1`, 7.32%.
In the case of `Nc1c(Cl)cc(C(O)CNCCCCCOCCCc2ccc(O)c3ncccc23)cc1Cl` (stereo not given), the inhibition is 97.5%.
The result for `O=C(NCCCCN1CCC(c2ccc3c(c2O)CCCC3)CC1)c1ccc(NC(=O)c2ccc(Cl)cc2)cc1` reads 0.97%.
With `CC(C)(C)c1ccccc1OC(=O)c1ccccc1`, the inhibition was -0.79%.
The same measure for `Cc1ccc(/C=C2/SC(=Nc3ccccc3)NC2=O)c(C)c1`: 7.9%.
The same measure for `CCCCN(CCCC)CCCN(CCCN(CCCC)CCCC)c1cc(C)nc(Nc2ccc(Br)cc2)n1`: -1.15%; for `CC1CCN(Cc2c(O)ccc3c(CN4CCC(C)CC4)c(O)ccc23)CC1`: 6.37%; for `N#Cc1cccc(NC(=O)Nc2cccc(-c3cccc(-c4nc5cc(F)ccc5[nH]4)c3)c2)c1`: 8.96%.
The same measure for `CN1CCc2ccc(NC(=O)Nc3cccc(C(=O)c4ccccc4)c3)cc2C1`: 1.86%; for `O=C(Nc1ccc(-c2nc3ccccc3[nH]2)cc1)c1cccc(S(=O)(=O)N2CCCC2)c1`: 5.05%; for `Fc1ccc2cc(C=Cc3ccncc3)[nH]c2c1`: 0.56%.

A word on the inhibition: it is the relative decrease from the control value, in per cent.
